The source of these data is PubChem BioAssay AID651871 (Sanford-Burnham Center for Chemical Genomics, 2012).

“And” between values parts separate entries of the source, which are not always exact repeats. Equal entries are not always repeated.

This assay concerns HL-1. The assay is described as follows: protection of cardiomyocytes from stress damage, SAR follow-up, cell-based, panel, H9c2 and HL-1, ATP luminescence, set 2 (AID 651871).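 Note: cells exposed to stressor for 2 h before ATP readout; reference of the scale not given here.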 To be noted: H9c2/HL-1 cardiomyocytes, 2-deoxyglucose stress, with 2-deoxyglucose, run 13, at 19.8 µM (top of the series).

As for `COc1ccc2c(c1OC)C(=O)N1c3ccccc3C(=O)N(Cc3cccc(Cl)c3Cl)C21` (stereo unspecified), the activity (protection/inhibition) is 84.6% and 38.5%.
